Source: PubChem BioAssay
BoNT-F LC inh = BoNT/F light chain protease inhibitors, primary screen, biochemical, flow cytometry, MLPCN library; Multiplex microsphere protease cleavage assay; Botulinum neurotoxin type F light chain protease (Clostridium botulinum); inhibition, % at 10 µM; AID 588497, 2011; 360,000 tested, 0.22% active; in the data active means inhibition above about 35%, passing the limit was not always enough; inconclusive means no clear call, values can overlap the other calls
Autofluor counter = compound fluorescence in toxin protease inhibitor counterscreen | compound autofluorescence counterscreen, microsphere flow cytometry; active compounds read high | fluorescence intensity (no concentration beside the values) | 360,000 tested, 3.1% active; in the data active means fluorescence intensity above about 16000; inconclusive means no clear call, values can overlap the other calls
Anthrax LF inh2 = Bacillus anthracis LF protease inhibitors, primary screen, biochemical, multiplex microsphere, MLPCN library; multiplex microsphere protease cleavage assay; inhibition, % at 10 µM; 360,000 tested, 0.12% active; AID 588501, 2011
PfHsp40 rescue = rescue of yeast from PfHsp40 toxicity, primary screen, S. cerevisiae, ATP luminescence; 340,000 tested, 0.68% active; growth rescue, % at 12.5 µM; S. cerevisiae expressing PfHsp40, growth rescue; in the data active means growth rescue above about 28%, passing the limit was not always enough; inconclusive means no clear call, values can overlap the other calls;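 further: yeast W303a lacking pdr1 and pdr3 grown in galactose medium; growth measured after three days at 30 °C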
MazF activator = activators of E. coli MazEF toxin-antitoxin RNase, primary screen, biochemical, fluorescence, uHTS | 350,000 tested, 0.32% active | FAM/BHQ RNA-DNA oligo cleavage fluorescence, 5 h | activation, % at 20 µM; in the data active means activation above about 50%
Target sequence (P0AE70 whole entry, looked up): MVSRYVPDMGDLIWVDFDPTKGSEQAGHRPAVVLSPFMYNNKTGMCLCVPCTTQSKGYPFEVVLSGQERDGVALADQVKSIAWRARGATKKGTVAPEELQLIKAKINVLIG
BoNT A protease = BoNT/A light chain protease inhibitors, primary screen, biochemical, flow cytometry, MLPCN library. 360,000 tested, 0.17% active. inhibition, % at 10 µM. multiplex microsphere protease substrate cleavage. Botulinum neurotoxin type A light chain protease (Clostridium botulinum A str. ATCC 3502)
A number is an active result; 0 = inactive; ? = inconclusive; - = no result given. Only some compounds are listed: those with a hit (about 4.3% of all), similar ones and a draw of the others. Unless noted, no stated cut-off is given here; in the data, active means inhibition above about 30%; inconclusive means no clear call, values can overlap the other calls; inactive means below that.

SMILES	BoNT-F LC inh	Autofluor counter	Anthrax LF inh2	PfHsp40 rescue	MazF activator	BoNT A protease
N#CC1=C(N)N(c2ccc(F)cc2)C2=C(C1c1ccc(O)cc1)S(=O)(=O)CC2 (stereo unspecified)	0	0	0	0	0	0
Cc1cccn2cc(-c3ccc(F)cc3)nc12	0	23835	0	0	0	0
CCc1ccc(C(=O)/C=C/c2ccc([N+](=O)[O-])o2)cc1	0	0	0	120	0	0
CC(C)C(O)(C#CCN1CCCC1)c1ccccc1 (stereo unspecified)	0	0	0	0	0	0
Cc1cc(C(=O)COC(=O)COc2ccccc2C#N)c(C)n1CC1CCCO1 (stereo unspecified)	0	0	0	0	0	0
CC(=O)c1ccc(N2CCN(C(=O)C3(S(=O)(=O)c4ccc(Cl)cc4)CC3)CC2)cc1	0	19219	0	0	0	0
COc1nc(N)c(S(=O)(=O)c2ccc(C)cc2)cc1C#N	0	19122	0	0	0	0
O=C(N/N=C/c1ccc(Cl)c([N+](=O)[O-])c1)c1cnccn1	0	0	0	0	0	0
CN1CCN(S(=O)(=O)c2csc(C(N)=O)c2)CC1	0	0	0	0	0	0
N#C/C(=C\c1cccc(O)c1)C(=O)N1CCCCC1	47	0	0	0	0	0
Nc1cc2c(cc1[N+](=O)[O-])-c1ccccc1C2=NO	0	0	0	73.2	0	0
COc1ccc(CCNC(=O)c2ccc(CS(=O)Cc3ccc(C)cc3)o2)cc1OC (stereo unspecified)	0	0	0	0	0	0
COc1ccccc1CN1CCc2c([nH]c3ccccc23)C1	0	0	0	0	0	0
O=c1c2ccccc2c(C=NCc2ccccn2)c(O)n1-c1ccccc1	0	0	0	0	162.2	0
CC(C)c1ccc(NC(=S)NCc2cccs2)cc1	0	21787	0	0	0	0
Cc1ccnc(SCC(=O)N2CCN(c3ccccc3)CC2)n1	0	21477	0	0	0	0
CCC(C)NC(=O)Nc1ccc2c(c1)N(C)C(=O)c1ccccc1S2 (stereo unspecified)	0	16200	0	0	0	0
COc1ccc(OCCn2cc(/C(N)=N/O)c3ccccc32)cc1	0	0	0	0	0	0
C[C@@H](NC(=O)[C@H]1O[C@@H](n2cnc3c(N)ncnc32)[C@H](O)[C@@H]1O)c1cccc2ccccc12	0	0	0	-	-	0
Cc1cccc(NC(=O)COC(=O)CN2C(=O)c3ccccc3C2=O)c1	0	0	0	-	0	0
O=C(O)/C(=C/c1ccc(Cl)c([N+](=O)[O-])c1)c1ccc(S(=O)(=O)N2CCCCC2)s1	0	0	0	0	0	0
CCCCN1C(=O)C(=O)N(CC(=O)Nc2ccc(OC(F)(F)F)cc2)C1=O	0	0	0	0	0	0
NCCc1nnc(SCC(N)=O)o1	0	0	0	0	0	0
CCOc1ccc(CCNC(=O)c2cc(C)on2)cc1OCC	-	-	-	0	0	-
CCOCC(=O)Nc1ccc2c(c1)N(S(=O)(=O)c1cccs1)CCC2	?	0	0	0	0	0
SMILES	BoNT-F LC inh	Autofluor counter	Anthrax LF inh2	PfHsp40 rescue	MazF activator	BoNT A protease
CC(C)(C)OC(=O)N1CCc2onc(-c3ccccc3F)c2C1=O	0	0	0	-	0	0
O=C(O)CSC1CC(=O)N(c2cccc(Cl)c2)C1=O (stereo unspecified)	0	0	0	0	0	0
Cc1onc(-c2ccccc2)c1C(=O)NC(=S)NNC(=O)c1cc(-c2ccc(F)cc2)n[nH]1	-	-	-	235	0	-
Cc1nc(NC(=O)CSc2nccn2C)sc1C(=O)N(C)C	0	0	0	0	0	0
Cc1ccccc1CSCCNC(=O)Nc1ccccc1	0	0	0	0	0	0
COc1cc(-c2ccc3c(=O)c4ccccc4n(C)c3c2)cc(OC)c1OC	0	0	0	28.3	0	0
Oc1ccccc1N1CCN(C(c2ccccc2)c2ccccc2)CC1	0	0	0	0	0	0
COc1ccc(/C=C(/NC(=O)c2ccco2)C(=O)N2CCOCC2)cc1	0	0	0	0	0	0
Cc1ccc2c(c1)[C@H]1[C@H](CO2)[C@H](c2ccccc2)[C@]2(C)C(=O)N(Cc3ccc(Cl)cc3)CC(=O)N12	0	0	0	0	0	0
CCc1nc2ccc(C(=O)N3CCN(C(=O)c4ccco4)CC3)cn2c1N(CC)CCOC	0	0	0	-	-	0
CC(C(=O)Nc1ccc(S(=O)(=O)N2CCCC2)cc1)N1CCCC(C(N)=O)C1 (stereo unspecified)	0	0	0	0	0	0
COc1cc(C2CC(c3cccs3)=NN2C(=O)CCl)ccc1OC(F)F (stereo unspecified)	0	0	0	0	0	0
O=C(CCn1c(=S)[nH]c2ccccc2c1=O)NCC1CCCO1 (stereo unspecified)	0	21058	0	0	0	0
O=C(c1ccc(=O)oc1)N1CCN(C(c2ccccc2)c2ccccc2)CC1	0	23517	0	0	0	?
Cc1ccc(OCC(=O)N2N=C(C(F)(F)F)CC2(O)C(C)(C)C)cc1C (stereo unspecified)	0	19845	0	0	0	0
CC(C)c1ccc(-c2nnn(Cc3nc4ccccc4s3)n2)cc1	0	16755	0	0	0	0
COc1cccc(NC(=O)CN(C)C(=O)c2cc(-c3ccccc3)nn2-c2ccccc2)c1	0	0	0	0	0	0
Cc1cccc(C(=O)N2CCC[C@H]2C(=O)N2CCC[C@H]2C(=O)NCc2ccncc2)c1	0	0	0	-	-	0
c1coc(CNc2c3c(nc4ncnn24)CCC3)c1	0	20732	0	0	0	0
Cc1nc(SCc2c(F)cccc2Cl)n[nH]1	0	19718	0	0	0	0
COCCCN1C(=O)c2ccccc2C1C(=O)NC1CCCCCC1 (stereo unspecified)	0	22972	0	0	0	0
Cn1c(=O)oc2cc(S(=O)(=O)NCCN3CCc4ccccc4C3)ccc21	0	0	0	0	0	0
CCCCOc1ccc(-c2nc(SCC(N)=O)n[nH]2)cc1	0	20074	0	0	0	0
CC1CCC/C(=N\NC(=S)NCc2ccccc2)C1 (stereo unspecified)	0	0	0	0	0	0
COC(=O)Cc1c(C)nc2nc(NCc3c(F)cccc3Cl)[nH]n2c1=O	0	0	0	0	0	0
CC12C=CC3(CN(Cc4ccccc4)C(=O)C3C1C(=O)NCc1ccco1)O2 (stereo unspecified)	0	20657	0	0	0	0
COc1cc(CNCCO)ccc1OCC(=O)Nc1ccc(Br)cc1	0	22933	0	0	0	0
